Common to all, as to test: NCI-60 one-dose screen, 48 h (100 = growth as untreated, 0 = no growth, -100 = all killed)
Holding throughout (details): 10 µM unless noted

For assay [1], the system named is SK-MEL-2 melanoma.
Assay [2] concerns EKVX NSCLC.
The test system of assay [3] is SN12C renal.
Assay [4] concerns UO-31 renal.
Assay [5] deals with TK-10 renal.
Assay [6] concerns ACHN renal.
For assay [7], the system named is CAKI-1 renal.
The test system of assay [8] is A498 renal.
For assay [9], the system named is CCRF-CEM leukemia.
Assay [10] deals with MOLT-4 leukemia.

This is part of a sample that, as a whole, favours compounds with a hit. Of some 83,000 tested, about 20% had one in any assay.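 96-well plates, one dose, 48 hours. Percent growth reported; active if below 10.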 Unmarked numbers belong to inactive results. Calls of active or inactive are those of the source.

For `Nc1cnc(C(=O)NNc2nc3cc(F)ccc3n3cccc23)cn1`, the growth in assay [1] was 75%; in assay [2] it was 26.2%; in assay [3], 46.6%; in assay [4], 8.25% (active); in [5], 51.3%; in assay [6], 12.9%. The growth was 29.5% in assay [7], 44.7% in [8], 21.4% in assay [9] and 19% in assay [10].
Consider `C=C1CC[C@@H]2[C@](C)(COC(C)=O)[C@H](OC(C)=O)CC[C@@]2(C)[C@@H]1CC(Nc1ccc(S(=O)(=O)Nc2ncccn2)cc1)C1=CCOC1=O` (stereo not given in full), for which the growth in [1] was 41.9%; in assay [2], 68.3%; in assay [3], 7.64% (active); in assay [4], -17.9% (active); in assay [5], 35.1%; in assay [6], -56.1% (active). Moreover, the growth in [7] was 50.2%; in [8] it was 79%; in assay [9], -26.3% (active); in assay [10], -8.69% (active).
In the case of `[O-]/[N+](=C\c1ccc(-n2cc(Cc3ccccc3Cc3cn(-c4ccc(/C=[N+](/[O-])c5ccccc5)cc4)nn3)nn2)cc1)c1ccccc1`, the growth in [1] is 111%; in assay [2], 96.8%; in assay [3], 101%; in [4], 93.3%; in [5], 121%; in assay [6], 103%. Moreover, the growth in assay [7] was 98.8%; in [8], 83.3%; in [9] it was 103%; in [10], 89.5%.
Regarding `Fc1ccc(CNc2c3ccccc3nc3ccccc23)c(F)c1`, the growth in assay [1] is 99.7%; in assay [2], 45.5%; in assay [3], 37.2%; in [4], 30.3%; in assay [5], 61%; in [6], 23.4%. The growth is 35.3% in [7], -4.38% (active) in assay [8], 53.9% in assay [9] and 23.8% in [10].
Turning to `COc1cc2nc3cc([N+](=O)[O-])ccc3c(NCCNCC(C)O)c2cc1OC` (stereo not given), the growth is -29.6% (active) in assay [1]; 9.5% (active) in [2]; -16.2% (active) in [3]; 28.6% in assay [4]; 14.3% in assay [5]; 2.74% (active) in [6]. For the same molecule, the growth in [7] is 18.6%; in assay [8] it was -34% (active); in assay [9], -6.35% (active); in assay [10], -0.334% (active).
Take `COc1ccc(CN2c3ccccc3Sc3ccccc32)cc1F`: the growth was 39.8% in assay [1]; 34.4% in assay [2]; 45.2% in [3]; 45.6% in [4]; 47.4% in assay [5]; 41.8% in assay [6]. The growth was 54.4% in [7], -1.48% (active) in assay [8], 22.1% in [9] and 27.3% in assay [10].
Regarding `Cc1ccc2c(Cn3cc(CSc4nc5ccccc5o4)nn3)cc(=O)oc2c1`, the growth in assay [1] was 106%; in assay [2], 92.1%; in assay [3] it was 102%; in [4] it was 91.1%; in [5], 122%; in assay [6], 103%. Further, the growth was 100% in assay [7], 90% in [8], 93.4% in assay [9] and 108% in assay [10].
For the molecule `O=S(=O)(Nc1ccc(Cl)c(C(F)(F)F)c1)c1ccc(-c2cnc(C3CC3)o2)cc1`, the growth in assay [1] was 5.31% (active); in assay [2], 31.5%; in [3], 10.7%; in [4], 35.5%; in assay [5], 3.01% (active); in [6], 34.6%. Moreover, the growth in [7] is 35.6%; in assay [8], -8.08% (active); in assay [9], 9.87% (active); in assay [10], 5.21% (active).
With `Cc1ccc(-c2nc([P+](c3ccccc3)(c3ccccc3)c3ccccc3)c(S(=O)(=O)c3ccc(C)cc3)o2)cc1`, the growth was 22.1% in [1]; 22.6% in assay [2]; 3.91% (active) in assay [3]; 14.9% in assay [4]; 2.83% (active) in assay [5]; -13.4% (active) in [6]. The growth in [7] was 5.62% (active); in [8], -0.861% (active); in assay [9], -6.52% (active); in assay [10], -3.24% (active).
On to `Fc1cccc(Oc2ccc(Nc3ncnc4ccc(OCCCN5CCOCC5)cc34)cc2Cl)c1`, for which the growth in assay [1] is 93.3%; in assay [2], 20.7%; in [3], 82.9%; in assay [4], 30.4%; in assay [5], 26.4%; in [6], 32.3%. Besides, the growth was 30.4% in assay [7], -4.84% (active) in [8], 58.8% in assay [9] and 53.9% in assay [10].
`CN1C(=O)/C(=C\c2nc([P+](c3ccccc3)(c3ccccc3)c3ccccc3)c(N3CCOCC3)o2)SC1=S`: the growth in assay [1] was 71.5%; in assay [2] it was 92.3%; in assay [3] it was 68.4%; in [4] it was 80.4%; in assay [5] it was 106%; in [6], 102%. Further, the growth in assay [7] was 91.5%; in assay [8], 85.6%; in [9] it was 19.9%; in assay [10], 81.5%.
`O=S(=O)(c1ccccc1)n1cc2c(c1)-c1nc(Nc3ncccn3)sc1CC2`: the growth in assay [1] was 65.2%; in assay [2], 72.4%; in assay [3] it was 57.2%; in assay [4], 41.3%; in assay [5], 64.3%; in assay [6], 22.9%. For the same molecule, the growth in assay [7] is 66.8%; in [8], 43.7%; in [9] it was 73.1%; in assay [10], 83.7%.
On to `CN(C)S(=O)(=O)c1cccc(C(=O)Nc2nc(-c3ccc(F)c(F)c3)cs2)c1`, for which the growth in [1] was 32.2%; in [2], 48.7%; in assay [3], 62.9%; in assay [4] it was 38.7%; in [5], 81.2%; in [6] it was 63.4%. In addition, the growth in assay [7] was 97.1%; in assay [8], 46.3%; in assay [9] it was 39.6%; in assay [10] it was 28.2%.
As to `Cn1cc(C(=O)c2nc(-c3c[nH]c4ccccc34)no2)c2cc(F)ccc21`, the growth in assay [1] is 26.9%; in assay [2] it was 57.5%; in assay [3], 59.5%; in assay [4], 42.4%; in assay [5], 57.6%; in assay [6], 49.6%. Besides, the growth was 32.9% in assay [7], 25.3% in [8], 23.9% in assay [9] and 38.9% in assay [10].
Consider `COc1cc2oc(-c3cccc(NC(=O)c4ccccc4)c3)cc(=O)c2c(OC)c1OC`, for which the growth in assay [1] is 76.8%; in assay [2], 103%; in [3], 76.2%; in assay [4] it was 51%; in [5], 91.3%; in assay [6] it was 61.6%. The growth was 87.2% in assay [7], 59.4% in [8], 45.7% in assay [9] and 40.7% in assay [10].
Consider `CC1=C([Se]CC(OC(=O)CC[Se]c2ccccc2)C(=O)NC(C)(C)C)C(=O)c2ccccc2C1=O` (stereo not given), for which the growth in assay [1] is 9.93% (active); in [2], -65.4% (active); in assay [3], -62.5% (active); in [4] it was -12% (active); in assay [5], -89.8% (active); in [6] it was -55.5% (active). Further, the growth in assay [7] was -34.3% (active); in [8] it was -26.4% (active); in [9], -10.8% (active); in assay [10], -31.6% (active).
For the molecule `CCOC(=O)c1ccc2c(c1)nc(-c1ccccc1)n2C1CCCCC1`, the growth in assay [1] was 86.1%; in [2], 83%; in [3] it was 105%; in assay [4], 84%; in assay [5], 116%; in assay [6] it was 112%. Moreover, the growth in assay [7] is 101%; in assay [8] it was 97.8%; in assay [9], 79.4%; in assay [10], 85.5%.
In the case of `CCN(C)S(=O)(=O)Nc1cccc(Nc2ncnc3cc(NC(=O)CCl)ccc23)c1Cl`, the growth in [1] is 17.7%; in assay [2] it was 18.4%; in assay [3], -27.9% (active); in assay [4], -87.4% (active); in assay [5], 1.2% (active); in assay [6], -67.8% (active). Besides, the growth in assay [7] is -15.4% (active); in assay [8], 81.7%; in assay [9] it was 5.63% (active); in assay [10], 5.41% (active).
Take `Cn1cc(-c2csc(-c3cn(C(=O)OC(C)(C)C)c4ccc(Br)cc34)n2)c2ccnc(Cl)c21`: the growth in assay [1] was 96.3%; in assay [2], 87.7%; in assay [3], 93.6%; in assay [4], 96%; in assay [5] it was 92.9%; in [6], 82.8%. The growth in [7] was 96.4%; in assay [8], 89.6%; in assay [9], 93.1%; in [10], 90.9%.
`Cc1ccc(CNc2ccc3nc(CCC4CCCCC4)[nH]c3c2)cc1`: the growth in assay [1] is 58.8%; in assay [2], 53.4%; in assay [3] it was 45.7%; in [4], 23.8%; in assay [5], 54.8%; in assay [6], 47.8%. For the same molecule, the growth in assay [7] is 35.8%; in [8], 57.5%; in [9], 39.9%; in [10] it was 19.5%.
With `CCOC(=O)c1c(C(=O)c2cn(C)c3ccc(Br)cc23)c(-c2cn(C)c3ccc(Br)cc23)n(NC(=O)OC(C)(C)C)c1C`, the growth is 57.8% [100 µM] in assay [1]; 80.5% [100 µM] in [2]; 92% [100 µM] in assay [3]; 58.7% [100 µM] in assay [4]; 69.2% [100 µM] in assay [5]; 78.9% [100 µM] in assay [6]. Besides, the growth in [7] was 43.9% [100 µM]; in [8], 87.2% [100 µM]; in assay [9] it was 102% [100 µM]; in [10] it was 99.5% [100 µM].
For the molecule `CN(C)CC(C)(C)C(=O)/C=C/c1ccccc1`, the growth was -74.2% [25 µM] (active) in [1]; -18.5% [25 µM] (active) in assay [2]; -34.1% [25 µM] (active) in [3]; -90.3% [25 µM] (active) in assay [4]; -9.48% [25 µM] (active) in assay [5]; -71.4% [25 µM] (active) in assay [6]. Further, the growth is -6.22% [25 µM] (active) in [7], -14.7% [25 µM] (active) in assay [8], 2.8% [25 µM] (active) in assay [9] and -5.22% [25 µM] (active) in [10].
As to `CNC(=O)c1[nH]cc(-c2ccc(OC)cc2)c1-c1cc(OC)c2c(c1OC)OCO2`, the growth is 105% in assay [1]; 96.8% in assay [2]; 96.8% in assay [3]; 82.9% in [4]; 108% in assay [5]; 97.7% in assay [6]. The growth is 83.6% in assay [7], 109% in [8], 101% in assay [9] and 109% in assay [10].
On to `Cc1cn(-c2cc(NC(=O)c3cncc(C#Cc4cnc(N)c5ncccc45)c3)cc(C(F)(F)F)c2)cn1`, for which the growth in assay [1] was 6.39% (active); in [2], 85.1%; in assay [3], 58.3%; in [4], 25.4%; in [5] it was 90.3%; in assay [6], 73.4%. In addition, the growth in [7] is 92%; in assay [8] it was 60.7%; in assay [9], 32.5%; in assay [10], 34.7%.
With `COc1ccccc1NC(=O)N=Nc1c(O)[nH]c2ccccc12`, the growth in assay [1] was 100%; in [2] it was 83.9%; in [3], 93.5%; in [4] it was 58.7%; in assay [5], 118%; in assay [6] it was 93%. In addition, the growth is 73.3% in [7], 90.7% in assay [8], 89.9% in assay [9] and 93.4% in [10].
Turning to `Cc1[nH]c(=O)[nH]c(=O)c1Br`, the growth in assay [1] was 148%; in assay [2] it was 106%; in [3] it was 98%; in [4], 105%; in assay [5], 114%; in assay [6] it was 104%. The growth in [7] was 92.9%; in assay [8], 103%; in assay [9] it was 107%; in [10] it was 94%.

The values are drawn from PubChem BioAssay (NCI).
